Data as given in PubChem BioAssay (NCATS).
Values joined by “and” are separate entries in the source; they are usually repeats but may differ in a detail not shown here. Equal entries are not always repeated. Results filed as inconclusive are left out. Active and inactive are the calls of the source. Unless noted, the call rests on the fitted dose curve; in most records, active means well fitted curve in the direction sought with a large enough effect; inconclusive means small, poorly fitted or top-dose-only effect, or another doubt; inactive means no such curve, though single readings can be large; an effect the other way counts as inactive or inconclusive.

Test system: not listed separately
Test: qHTS assay for small molecule agonists of the antioxidant response element (ARE) signaling pathway measured by Nrf2-dependant transcriptional activity - cell viability counter screen (AID 720653; active means well fitted curve in the direction sought with a large enough effect in the repeat runs; an effect the other way counts as inactive or inconclusive; further: on the % scale 0 is the no-effect control and ±100 the full control effect)
Conditions: ARE-bla HepG2 viability, CellTiter-Glo ATP luminescence, 16 h; hits give low values
Procedure, shortened: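 Cytotoxicity counter screen: intracellular ATP quantified by CellTiter-Glo luminescence in the same ARE-bla HepG2 plates, after 16 h compound exposure and a 2 h beta-lactamase substrate step.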

SMILES | max response
CCc1cccc(CC)c1N(COC)C(=O)CCl | 6.28% (inactive) and -3.56% (inactive)
C/C=C/c1ccc2c(c1)OCO2 | -6.6% (inactive)
C=CCc1ccc2c(c1)OCO2 | -4.7% (inactive)
COP(=S)(OC)Oc1ccc([N+](=O)[O-])cc1 | 0.527% (inactive) and -8.08% (inactive)

Test system: not listed separately
Test: qHTS assay for cell viability of HEK293 cells (AID 743288); further: on the % scale 0 is the no-effect control and ±100 the full control effect; nearly all actives have a fitted effect of over 50% in size
Conditions: ATP luminescence (CellTiter-Glo), 18 h; max response: hits give low values
Procedure, shortened: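 Readout is luciferase-coupled ATP content (CellTiter-Glo luminescence, 30 min room temperature) as a measure of metabolically competent cells. Parental HEK293 cells were plated 5 h or more before compound addition, then treated 18 h at 37 C.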

SMILES | max response
O=C(O)COc1ccc(Cl)cc1Cl | 0.426% (inactive) [middle of 4 runs]
ClC1=C(Cl)C2(Cl)C3C4C=CC(C4)C3C1(Cl)C2(Cl)Cl (centres undefined) | -24.9% (inactive)
O=S1OCC2C(CO1)C1(Cl)C(Cl)=C(Cl)C2(Cl)C1(Cl)Cl (centres undefined) | -13.5% (inactive)
c1ccc(N=Nc2ccccc2)cc1 | 1.24% (inactive) and -11.6% (inactive)
CCOCN(C(=O)CCl)c1c(C)cccc1CC | -18.2% (inactive) and -18.7% (inactive)
CNC(=O)O/N=C/C(C)(C)SC | -1.1% (inactive) and -12.4% (inactive) and -2.16% (inactive)
CCNc1nc(Cl)nc(NC(C)C)n1 | 2.61% (inactive) and -2.5% (inactive)
C=CCc1ccc(OC)cc1 | 2.04% (inactive)
ClC1=C(Cl)C2(Cl)C3C(Cl)C=CC3C1(Cl)C2(Cl)Cl (centres undefined) | -13.7% (inactive)
ClC1=C(Cl)C2(Cl)C3C4CC(C5OC45)C3C1(Cl)C2(Cl)Cl (centres undefined) | -18.3% (inactive)
ClC(Cl)=C(c1ccc(Cl)cc1)c1ccc(Cl)cc1 | -14.7% (inactive) and -6.72% (inactive) and -17.4% (inactive)
CCc1cccc(CC)c1N(COC)C(=O)CCl | -15.4% (inactive) and -21.3% (inactive)
C/C=C/c1ccc2c(c1)OCO2 | -1.69% (inactive)
C=CCc1ccc2c(c1)OCO2 | -8.48% (inactive)
COP(=S)(OC)Oc1ccc([N+](=O)[O-])cc1 | -1.38% (inactive) and -0.0798% (inactive)

Test system: not listed separately
Test: qHTS assay for cell viability of the p53RE-bla HCT-116 cell line (AID 743292); further: on the % scale 0 is the no-effect control and ±100 the full control effect; nearly all actives have a fitted effect of over 55% in size
Conditions: p53RE-bla HCT-116 viability, ATP luminescence, 16 h; series mostly up to 95 µM; activity change, negative = cytotoxicity: at the top concentration
Procedure, shortened: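 CellSensor p53RE-bla HCT-116 cells (4,000/well) pre-incubated 5 h at 37 C, then exposed to compounds in DMSO for 16 h at 37 C. Viability read as ATP content by CellTiter-Glo luminescence after 30 min at room temperature.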

SMILES | Potency | activity change, negative = cytotoxicity
O=C(O)COc1ccc(Cl)cc1Cl | inactive | –
O=S1OCC2C(CO1)C1(Cl)C(Cl)=C(Cl)C2(Cl)C1(Cl)Cl (centres undefined) | – | -15.3% (inactive)
c1ccc(N=Nc2ccccc2)cc1 | inactive | –
CCOCN(C(=O)CCl)c1c(C)cccc1CC | inactive | –
CNC(=O)O/N=C/C(C)(C)SC | inactive | –
CCNc1nc(Cl)nc(NC(C)C)n1 | inactive | –
C=CCc1ccc(OC)cc1 | – | 0.363% (inactive)
ClC1=C(Cl)C2(Cl)C3C(Cl)C=CC3C1(Cl)C2(Cl)Cl (centres undefined) | – | -14.9% (inactive)
ClC1=C(Cl)C2(Cl)C3C4CC(C5OC45)C3C1(Cl)C2(Cl)Cl (centres undefined) | – | -16.4% (inactive)
ClC(Cl)=C(c1ccc(Cl)cc1)c1ccc(Cl)cc1 | inactive | –
CCc1cccc(CC)c1N(COC)C(=O)CCl | inactive | –
C/C=C/c1ccc2c(c1)OCO2 | – | -0.963% (inactive)
C=CCc1ccc2c(c1)OCO2 | – | 4.8% (inactive)
COP(=S)(OC)Oc1ccc([N+](=O)[O-])cc1 | inactive | –

Target: Rap guanine nucleotide exchange factor 3 (Homo sapiens) (UniProt O95398)
Sequence (O95398 whole entry, looked up): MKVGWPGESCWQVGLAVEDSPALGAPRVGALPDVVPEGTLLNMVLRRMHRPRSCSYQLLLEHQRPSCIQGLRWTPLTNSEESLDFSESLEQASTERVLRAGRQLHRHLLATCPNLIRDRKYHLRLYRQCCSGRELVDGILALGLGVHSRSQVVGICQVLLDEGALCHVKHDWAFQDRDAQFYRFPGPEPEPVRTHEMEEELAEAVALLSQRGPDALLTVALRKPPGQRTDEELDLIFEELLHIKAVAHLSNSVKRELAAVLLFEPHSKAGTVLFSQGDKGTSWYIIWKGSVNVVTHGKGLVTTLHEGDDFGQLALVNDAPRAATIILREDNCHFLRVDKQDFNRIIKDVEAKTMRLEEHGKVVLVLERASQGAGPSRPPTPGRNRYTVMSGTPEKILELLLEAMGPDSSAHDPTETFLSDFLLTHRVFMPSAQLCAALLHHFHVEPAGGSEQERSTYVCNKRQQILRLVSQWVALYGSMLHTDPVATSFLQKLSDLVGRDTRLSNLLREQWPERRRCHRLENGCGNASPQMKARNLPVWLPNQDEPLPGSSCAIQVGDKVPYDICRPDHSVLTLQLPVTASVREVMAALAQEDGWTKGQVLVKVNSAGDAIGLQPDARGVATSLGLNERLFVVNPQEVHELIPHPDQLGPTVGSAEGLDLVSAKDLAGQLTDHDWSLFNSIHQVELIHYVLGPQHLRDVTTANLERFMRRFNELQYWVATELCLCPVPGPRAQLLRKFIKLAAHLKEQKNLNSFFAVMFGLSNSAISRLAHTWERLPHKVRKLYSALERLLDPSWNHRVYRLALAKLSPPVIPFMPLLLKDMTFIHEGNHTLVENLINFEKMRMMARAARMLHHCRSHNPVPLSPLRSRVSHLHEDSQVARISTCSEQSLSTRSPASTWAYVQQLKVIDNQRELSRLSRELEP
Test: Confirmatory qHTS for agonist of cAMP-regulated guanine nucleotide exchange factor 3 (EPAC1) (AID 1645881);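 further: EPAC1 catalysed release of BODIPY-GDP from Rap1B seen as fluorescence loss; 100% = effect of cAMP agonist control; nearly all actives have a fitted effect of over 75% in size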
Conditions: EPAC1 Rap1B BODIPY-GDP exchange fluorescence; series mostly up to 154 µM; activation: at the top concentration

SMILES | activation
O=C1C=CC(=O)c2c(O)cccc21 | 7.86% (inactive)
CC(=O)OC1CC2C(C)(C)C(=O)C=C[C@]2(C)C2CC[C@]3(C)C(=CC(=O)OC3c3ccoc3)[C@]12C (some centres undefined) | 1.91% (inactive)
O=C1c2ccccc2-c2cccc3cccc1c23 | -5.65% (inactive)
COc1cc2c(cc1-c1cc3cc4ccoc4cc3oc1=O)OCO2 | -5.05% (inactive)

Target: Rap guanine nucleotide exchange factor 4 (Homo sapiens) (UniProt Q8WZA2)
Sequence (Q8WZA2 whole entry, looked up): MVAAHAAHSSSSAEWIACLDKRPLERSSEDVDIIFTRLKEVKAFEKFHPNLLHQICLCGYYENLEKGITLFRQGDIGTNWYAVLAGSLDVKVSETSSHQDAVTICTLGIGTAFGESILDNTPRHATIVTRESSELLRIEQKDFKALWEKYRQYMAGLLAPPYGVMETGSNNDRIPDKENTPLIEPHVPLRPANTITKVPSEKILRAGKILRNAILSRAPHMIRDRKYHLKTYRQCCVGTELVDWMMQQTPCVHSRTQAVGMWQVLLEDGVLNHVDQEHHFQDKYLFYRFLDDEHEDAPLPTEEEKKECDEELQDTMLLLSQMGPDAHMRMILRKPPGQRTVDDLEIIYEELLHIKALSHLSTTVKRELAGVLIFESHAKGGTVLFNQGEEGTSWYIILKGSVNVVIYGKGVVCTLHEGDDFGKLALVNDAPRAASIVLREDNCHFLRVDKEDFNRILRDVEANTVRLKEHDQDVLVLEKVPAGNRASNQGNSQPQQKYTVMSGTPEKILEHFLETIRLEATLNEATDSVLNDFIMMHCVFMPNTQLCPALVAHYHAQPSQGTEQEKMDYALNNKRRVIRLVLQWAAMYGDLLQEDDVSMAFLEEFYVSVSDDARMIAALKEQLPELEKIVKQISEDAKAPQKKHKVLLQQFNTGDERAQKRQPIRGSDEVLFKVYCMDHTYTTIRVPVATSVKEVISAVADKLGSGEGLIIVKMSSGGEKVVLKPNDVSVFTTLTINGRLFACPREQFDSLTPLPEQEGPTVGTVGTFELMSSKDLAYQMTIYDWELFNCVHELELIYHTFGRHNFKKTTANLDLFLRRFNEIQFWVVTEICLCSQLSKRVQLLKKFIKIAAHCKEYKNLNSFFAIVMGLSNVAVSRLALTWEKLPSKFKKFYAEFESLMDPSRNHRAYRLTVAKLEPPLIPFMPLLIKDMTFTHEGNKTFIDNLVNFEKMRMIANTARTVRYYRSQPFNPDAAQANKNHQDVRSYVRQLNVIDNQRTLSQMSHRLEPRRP
Test: Confirmatory qHTS for agonist of cAMP-regulated guanine nucleotide exchange factor 4 (EPAC2) (AID 1645884);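 further: nucleotide exchange releases bodipy-GDP from Rap1 and this lowers its fluorescence; on the % scale 0 is the no-effect control and ±100 the full control effect; nearly all actives have a fitted effect of over 65% in size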
Conditions: EPAC2 GEF activity, Rap1B-BODIPY-GDP fluorescence; series mostly up to 154 µM; activation: at the top concentration

SMILES | activation
O=C1C=CC(=O)c2c(O)cccc21 | 18% (inactive)
CC(=O)OC1CC2C(C)(C)C(=O)C=C[C@]2(C)C2CC[C@]3(C)C(=CC(=O)OC3c3ccoc3)[C@]12C (some centres undefined) | 6.73% (inactive)
O=C1c2ccccc2-c2cccc3cccc1c23 | 0.0722% (inactive)
COc1cc2c(cc1-c1cc3cc4ccoc4cc3oc1=O)OCO2 | 0.914% (inactive)

Target: Rap guanine nucleotide exchange factor 4 (Homo sapiens) (UniProt Q8WZA2)
Test: Confirmatory qHTS for antagonist of cAMP-regulated guanine nucleotide exchange factor 4 (EPAC2) (AID 1645885); further: nearly all actives have a fitted effect of over 25% in size; further: potency means the concentration at half of the fitted maximal effect; on activity change, negative = inhibition: on the % scale 0 is the no-effect control and ±100 the full control effect
Conditions: EPAC2 Rap1B-BODIPY-GDP exchange fluorescence, biochemical; series mostly up to 114 µM; activity change, negative = inhibition: at the top concentration

SMILES | activity change, negative = inhibition | Potency
O=C1C=CC(=O)c2c(O)cccc21 | -9.28% (inactive) | –
O=C1c2ccccc2-c2cccc3cccc1c23 | -8.56% (inactive) | –
COc1cc2c(cc1-c1cc3cc4ccoc4cc3oc1=O)OCO2 | – | 0.987 µM (active)

Test system: not listed separately
Test: Viability counterscreen for antagonist of constitutive androstane receptor (CAR) against the NCATS DSHEA and TCM libraries (AID 1794837);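 further: compound exposure lasted 24 h before viability reading; 0% is about no effect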
Conditions: CAR reporter cell line viability counterscreen, qHTS; series mostly up to 40 µM; viability change, negative = cytotoxic: at the top concentration
Procedure, shortened: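 Viability was measured by CellTiter-Fluor fluorescence (405/540 nm, 1 hr) in HepG2-CYP2B6-hCAR cells. Cells were co-treated 24 hr with 48 uM CITCO (final), antagonist mode, and test substances.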

SMILES | viability change, negative = cytotoxic
COc1cc2c(cc1O)CC1c3c(cc(O)c(OC)c3-2)CCN1C (centres undefined) | -1.38% (inactive)
C=CCc1ccc2c(c1)OCO2 | -4.88% (inactive)
COc1ccc2c(c1O)-c1c(OC)c(OC)cc3c1[C@H](C2)N(C)CC3 | 5.41% (inactive)

Test system: not listed separately
Test: Viability counterscreen for agonist of constitutive androstane receptor (CAR) against the NCATS DSHEA and TCM libraries (AID 1794838);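 further: HepG2 cells with CYP2B6 reporter and hCAR plus 0.75 µM PK11195 antagonist; cells exposed to compound for 24 h; 0% is about no effect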
Conditions: HepG2 cell viability counterscreen, CAR agonist assay; series mostly up to 40 µM; activity change, negative = cytotoxicity: at the top concentration
Procedure, shortened: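 Cell viability, from CellTiter-Fluor fluorescence (405/540 nm), was scored after a 24 h, 37C exposure of HepG2 cells carrying CYP2B6 reporter and hCAR to test substances in presence of 0.75 uM PK11195.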

SMILES | activity change, negative = cytotoxicity
COc1cc2c(cc1O)CC1c3c(cc(O)c(OC)c3-2)CCN1C (centres undefined) | -0.35% (inactive)
C=CCc1ccc2c(c1)OCO2 | -0.999% [at 40 µM] (inactive)
COc1ccc2c(c1O)-c1c(OC)c(OC)cc3c1[C@H](C2)N(C)CC3 | 12.7% [at 40 µM] (inactive)

Test system: not listed separately
Test: HepG2 viability counterscreen (readout 2: ATP content) against the NCATS DSHEA and TCM libraries (AID 1794840);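 further: HepG2 cells exposed to substances for about 24 h; 0% is about no effect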
Conditions: ATP content luminescence; series mostly up to 27.3 µM; activity change, negative = cytotoxic: at the top concentration
Procedure, shortened: (§1)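 Readout 1: cellular protease activity, GF-AFC substrate (25 uM final, 30 min, fluorescence 380/510 nm). Readout 2: ATP content by CellTiter-Glo luminescence after 30 min at RT. Both follow ~24 h exposure of HepG2 cells (1,000/well) to substances.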

SMILES | activity change, negative = cytotoxic
COc1cc2c(cc1O)CC1c3c(cc(O)c(OC)c3-2)CCN1C (centres undefined) | 8.47% (inactive)
C=CCc1ccc2c(c1)OCO2 | -0.107% (inactive)
COc1ccc2c(c1O)-c1c(OC)c(OC)cc3c1[C@H](C2)N(C)CC3 | 9.63% (inactive)

Test system: not listed separately
Test: HepG2 viability counterscreen (readout 1: protease activity) against the NCATS DSHEA and TCM libraries (AID 1794841);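 further: cells exposed to compounds for about 24 h before the protease read; 0% is about no effect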
Conditions: qHTS concentration series; series mostly up to 27.3 µM; activity change, negative = inhibition: at the top concentration
Procedure, shortened: as §1

SMILES | activity change, negative = inhibition
COc1cc2c(cc1O)CC1c3c(cc(O)c(OC)c3-2)CCN1C (centres undefined) | -1.56% (inactive)
C=CCc1ccc2c(c1)OCO2 | 36.7% (inactive)
COc1ccc2c(c1O)-c1c(OC)c(OC)cc3c1[C@H](C2)N(C)CC3 | -3.36% (inactive)

Target: Cytochrome P450 2C9 (Homo sapiens) (UniProt P11712)
Sequence (P11712 whole entry, looked up): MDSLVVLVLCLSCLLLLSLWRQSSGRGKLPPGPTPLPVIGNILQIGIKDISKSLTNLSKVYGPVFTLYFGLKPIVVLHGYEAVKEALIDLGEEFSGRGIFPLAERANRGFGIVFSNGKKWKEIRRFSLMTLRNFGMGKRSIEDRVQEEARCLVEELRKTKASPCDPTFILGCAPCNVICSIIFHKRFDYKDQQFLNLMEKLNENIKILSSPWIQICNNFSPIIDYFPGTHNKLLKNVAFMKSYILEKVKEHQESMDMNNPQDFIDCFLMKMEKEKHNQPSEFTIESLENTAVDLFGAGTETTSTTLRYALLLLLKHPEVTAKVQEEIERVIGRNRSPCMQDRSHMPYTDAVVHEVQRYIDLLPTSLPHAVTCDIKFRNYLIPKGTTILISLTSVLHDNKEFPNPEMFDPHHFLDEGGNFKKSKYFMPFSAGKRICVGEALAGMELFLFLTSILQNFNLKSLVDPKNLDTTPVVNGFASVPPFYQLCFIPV
Test: qHTS for inhibitors of CYP2C9 against the NCATS DSHEA and TCM libraries (AID 1919973); further: potency means the concentration at half of the fitted maximal effect;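 on activity change, negative = inhibition: luminogenic pro-luciferin CYP2C9 substrate turned into luciferin with NADPH regeneration; on the % scale 0 is the no-effect control and ±100 the full control effect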
Conditions: recombinant CYP2C9 enzyme activity, luminescence; series mostly up to 34.1 µM; activity change, negative = inhibition: at the top concentration
Procedure, shortened: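 Isoform-specific enzyme and substrate levels; enzyme-free wells as background. Reaction: 1x NADPH regenerating system, 30-45 min, room temperature, shielded from light; luminescent detection reagent added, 30 min.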

SMILES | Potency | activity change, negative = inhibition
COc1cc2c(cc1O)CC1c3c(cc(O)c(OC)c3-2)CCN1C (centres undefined) | 10 µM (active) | –
C=CCc1ccc2c(c1)OCO2 | – | 17.7% (inactive)
COc1ccc2c(c1O)-c1c(OC)c(OC)cc3c1[C@H](C2)N(C)CC3 | – | -23.5% (inactive)
